Data as given in article PMC4336329 (PLoS ONE, 2015).
Among all 310,000 compounds or so, about 14,000 (4.5%) showed an effect of 50% or more. Effects have a minus sign here. This excerpt belongs to a sample that is enriched for strong results.

molecular target: human ether-à-go-go-related gene (hERG) potassium channel (human, UniProt Q12809); assay: primary screen, population patch clamp on CHO cells stably expressing hERG; higher = less effect of the substance
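Further: peak tail current of the secondary pulse compared with the same well before compound.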

Chain of human ether-à-go-go-related gene (hERG) potassium channel (Q12809 whole entry, looked up): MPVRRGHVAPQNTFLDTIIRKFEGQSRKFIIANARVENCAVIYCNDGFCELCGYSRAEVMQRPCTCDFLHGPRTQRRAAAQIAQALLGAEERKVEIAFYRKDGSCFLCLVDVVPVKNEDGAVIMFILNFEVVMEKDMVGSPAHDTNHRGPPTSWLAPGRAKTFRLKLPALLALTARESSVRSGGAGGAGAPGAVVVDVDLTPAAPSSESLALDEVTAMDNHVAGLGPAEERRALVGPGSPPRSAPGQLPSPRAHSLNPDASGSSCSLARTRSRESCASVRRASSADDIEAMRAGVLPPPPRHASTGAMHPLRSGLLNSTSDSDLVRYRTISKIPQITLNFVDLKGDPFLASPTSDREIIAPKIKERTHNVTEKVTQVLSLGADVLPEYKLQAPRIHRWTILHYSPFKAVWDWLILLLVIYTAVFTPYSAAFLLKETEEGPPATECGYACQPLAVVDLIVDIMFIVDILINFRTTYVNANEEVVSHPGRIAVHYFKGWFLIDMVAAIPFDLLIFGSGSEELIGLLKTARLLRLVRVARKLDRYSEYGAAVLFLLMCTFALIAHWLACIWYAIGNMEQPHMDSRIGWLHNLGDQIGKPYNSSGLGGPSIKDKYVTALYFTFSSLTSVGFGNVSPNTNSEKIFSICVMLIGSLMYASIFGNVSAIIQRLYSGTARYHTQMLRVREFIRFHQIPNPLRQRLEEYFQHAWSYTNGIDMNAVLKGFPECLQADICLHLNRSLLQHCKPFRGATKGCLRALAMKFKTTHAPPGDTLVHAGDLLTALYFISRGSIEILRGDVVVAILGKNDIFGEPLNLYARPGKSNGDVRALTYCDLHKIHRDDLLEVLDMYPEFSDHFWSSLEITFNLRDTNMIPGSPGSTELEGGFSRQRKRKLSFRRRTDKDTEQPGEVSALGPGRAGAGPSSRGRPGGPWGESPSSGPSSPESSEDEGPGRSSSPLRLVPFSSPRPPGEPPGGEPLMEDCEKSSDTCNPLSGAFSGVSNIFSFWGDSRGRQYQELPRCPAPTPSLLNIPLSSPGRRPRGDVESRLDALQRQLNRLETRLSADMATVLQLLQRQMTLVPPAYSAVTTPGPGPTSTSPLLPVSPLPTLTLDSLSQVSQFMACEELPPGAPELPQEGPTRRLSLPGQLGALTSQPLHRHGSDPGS

| Compound | hERG current change (%, negative = inhibition) at 10uM [%] |
| --- | --- |
| Cc1cc(C)n2cc(-c3ccc(Cl)cc3)c(C(=O)O)c2n1 | -50.9 |
| CCOc1ccc(Cc2nn[nH]n2)cc1 | 9.6 |
| O=C(CNC(=O)c1sc2ccccc2c1Cl)Nc1ccccc1F | -6.72 |
| COc1cccc(C2C=C(c3ccc(OC)cc3OC)Nc3nnnn32)c1 (centres unmarked) | 1.76 |
| CN(C)c1ccc(CN(Cc2ccco2)C(=O)c2ccco2)cc1 | -30.1 |
| Cc1ccccc1C(=O)NC1CCN(Cc2nnnn2Cc2ccccc2)CC1 | -47.8 |
| CN1C2CCC1CC(NC(=O)c1cc(Cl)cc3[nH]cnc13)C2 (centres unmarked) | 4.12 |
| Cc1ccccc1OCCOC(=O)c1nc2nccc(C)n2n1 | -14.1 |
| NNC(=O)C1CC1c1ccc(Cl)cc1 (centres unmarked) | 9.11 |
| COc1ccc2[nH]c(C(=O)N3CCC(CO)(Cc4cccc(C(F)(F)F)c4)CC3)c(C)c2c1 | 7.98 |
| O=C(CN1CCCCCC1)Nc1c(Cl)cc(Cl)cc1Cl | -5.28 |
| Cc1ccc(CCNC(=O)CNC(=S)N(Cc2ccccc2)Cc2cccnc2)cc1 | -55 |
| O=c1c2ccccc2nc2n1CCO2 | 10.2 |
| CC(NC(=O)Cc1cccs1)c1ccccc1 (centres unmarked) | 24.5 |
| O=S(=O)(c1ccc(F)cc1)N1CCN(c2nc(-c3ccc(F)cc3)cs2)CC1 | -8.44 |
| NC(=O)CSc1nnc(NC(=O)C2CC(=O)N(c3ccc(F)cc3)C2)s1 (centres unmarked) | 26.1 |
| CN1CCN(C(=O)c2cc3c(s2)-c2ccccc2S(=O)(=O)C3)CC1 | 4.14 |
| Cc1ccc(OCCC(=O)OCC(=O)c2c(N)n(CC(C)C)c(=O)n(C)c2=O)cc1 | -71.9 |
| CN(Cc1cccs1)c1nc(-c2cccnc2)nc2ccccc12 | -53.5 |
| COc1cc(C)nc(N2CCCC(C(=O)NC3CCC(C)CC3)C2)n1 (centres unmarked) | -0.336 |
| CS(=O)(=O)c1ccc(Cl)c(NC(=O)COC(=O)c2ccc(-n3cnnn3)cc2)c1 | -7.82 |
| O=C(CCN1C(=O)/C(=C/c2ccccc2F)SC1=S)NC1C=CS(=O)(=O)C1 (centres unmarked) | 15.3 |
| Cc1ccc(S(=O)(=O)CCC(=O)OC(C)C(=O)NC2CCCCC2C)cc1 (centres unmarked) | -1.21 |
| O=[N+]([O-])c1ccc(N2CCN(c3cccc(Cl)c3)CC2)cn1 | -63.2 |
| CC1(C)Cc2ccccc2-c2nnc(SCC(=O)N3CCN(c4ccccc4)CC3)n21 | -73.7 |
| CCOC(=O)C1CCN(C(=O)c2ccc3c(c2)S(=O)(=O)c2ccccc2C3=O)CC1 | -76.6 |
| CCc1ccc2c(CN3CCc4cc(OC)c(OC)cc4C3)cc(=O)oc2c1 | -66 |

| Compound | hERG current change (%, negative = inhibition) at 10uM [%] |
| --- | --- |
| CN(C)S(=O)(=O)N1CCN(C(=O)N2CCCCC2)CC1 | 3.64 |
| COc1ccc(OC)c(Nc2nnc(C)c(=O)[nH]2)c1 | 6.27 |
| O=C(CN1CCN(c2ccccn2)CC1)Nc1ccc(Cl)c(C(F)(F)F)c1 | -7.97 |
| COc1ccccc1NC(=O)c1ccc(Cl)c(S(=O)(=O)NCc2ccco2)c1 | -37.7 |
| O=C(CC1C(=O)NCCN1Cc1cccc(Oc2ccccc2)c1)NCCc1cscn1 (centres unmarked) | 8.01 |
| O=[N+]([O-])c1ccc(C23CC4CC(CC(O)(C4)C2)C3)cc1 | -37.8 |
| Cn1c(Cl)nc2c1c(=O)n(Cc1cccc(Br)c1)c(=O)n2C | -35.3 |
| OCCCNc1ncnc2sc(-c3ccccc3)cc12 | 3.23 |
| CCN(CC)CCn1c2c(c(SCC(=O)Nc3cc(OC)cc(OC)c3)nc1=O)CCC2 | -70.1 |
| COC(=O)c1ccc(COc2ccc(F)cc2)o1 | -27.4 |
| Cc1ccc(C)c(-n2cc(CNCCc3cnccn3)c(-c3ccccc3)n2)c1 | -67.1 |
| Cc1ccc(S(=O)(=O)/N=c2\scc(C)n2C)cc1 | 0.491 |
| O=C(O)CCCC(=O)Nc1nc2n(n1)C(c1ccc(F)cc1)CC(c1ccc(Cl)cc1)N2 (centres unmarked) | -0.46 |
| C/C(=N\NC(=O)c1ccco1)c1cc2ccccc2o1 | -9.09 |
| CCOC(=O)C1CCN(C(=O)CN(c2ccc3c(c2)OCCO3)S(C)(=O)=O)CC1 | -4.03 |
| CCN1CCN(Cc2cc(=O)oc3cc(C)cc(C)c23)CC1 | -68.1 |
| COc1cc(OC)c(OC)cc1CN1CCN(S(=O)(=O)c2ccc(F)cc2)CC1.O=C(O)C(=O)O | -7.69 |
| COC(=O)C1CCN(C(=O)/C=C/c2ccccc2)CC1 | 4.21 |
| Cc1cccc(C(=O)Nc2c(C(=O)N3CCN(C)CC3)cnn2-c2ccccc2)c1 | -15.9 |
| CC(C)NS(=O)(=O)c1ccc(NC(=O)C(C)OC(=O)CCC2CCCC2)cc1 (centres unmarked) | 7.06 |
| O=C(c1ccco1)c1cn[nH]c1-c1ccc(Cl)cc1O | -8.52 |
| O=C(Nc1ncc2c(n1)CC(c1ccccc1)CC2=O)c1ccco1 (centres unmarked) | -21.9 |
| CCCC(=O)Nc1ccc2c(c1)nc(CN1CCN(C(=O)OCC)CC1)n2CC | 9.54 |
| COc1ccc(-c2cc(C(F)(F)F)c(C#N)c(SCC(=O)Nc3nc(C)co3)n2)cc1 | 1.46 |
| Cl.OC(COc1ccccc1)CN1CCN(CC(O)COc2ccccc2)CC1 (centres unmarked) | -61.7 |
| CCOC(=O)C1CCN(Cc2cnc(Oc3ccc(N)cc3)s2)CC1 | -10.6 |
